This is an account of results in PubChem BioAssay.

Experiment [1] has as its system Wnt5a (protein binding on small-molecule microarray). Description: Wnt5a binders on small-molecule microarray, primary screen, biophysical, 635/667 nm fluorescence (AID 1142).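 Further: fluorescence read at 667 nm with signal to noise per printed feature.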 Conditions: 635 nm fluorescence, higher = more signal.
The nature of experiment [2]: cell viability in Huh7 cells, primary screen, cytotoxicity control for HCV replication inhibitor project, CellTiter-Glo luminescence, basal, 48 h (AID 1143).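 Further: Huh7 hepatoma cells carrying a hepatitis C replication reporter with no stimulus; test concentration not given here.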 Conditions: Huh7 HCV replicon, higher = more signal, called active from +8 up or from −8 down.
Experiment [3] is described as follows: P. aeruginosa biofilm formation inhibitors, primary screen, PAO1 strain, BacTiter-Glo luminescence, LB-PBS (AID 1144). The conditions noted are these: 12 h, higher = more signal.
Experiment [4] is described as follows: CREB reporter modulators without forskolin, primary screen, cell-based, PC12, CRE-LacZ reporter, unstimulated (AID 1145). The conditions noted are these: no forskolin, luminescence, 4.5 h, higher = more signal, called active from +8 up or from −8 down.
A short description of experiment [5]: CREB reporter modulators under forskolin, primary screen, cell-based, PC12, CRE-LacZ reporter, forskolin-stimulated (AID 1146).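 Further: PC12 cells with 6xCRE LacZ reporter stimulated by forskolin 10 µM; beta-galactosidase reporter signal reflecting CREB driven transcription.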 Conditions: luminescence, 4.5 h, higher = more signal, called active from +8 up or from −8 down.
The target of experiment [6] is Streptavidin (Streptomyces avidinii) (UniProt P22629). The experiment is described as follows: streptavidin binders on small-molecule microarray, primary screen, artefact control for SMM compound annotation, biophysical, 635/667 nm fluorescence (AID 1147).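 Further: signal reflects streptavidin binding to arrayed compounds as a control protein.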 Conditions: streptavidin binding, higher = more signal.
Sequence of Streptavidin (Streptomyces avidinii) (P22629 whole entry, looked up): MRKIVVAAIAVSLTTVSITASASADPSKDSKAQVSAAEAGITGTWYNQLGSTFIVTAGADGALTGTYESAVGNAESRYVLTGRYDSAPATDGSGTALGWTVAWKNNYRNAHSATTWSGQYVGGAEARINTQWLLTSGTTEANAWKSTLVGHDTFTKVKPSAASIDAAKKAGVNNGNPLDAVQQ
A short description of experiment [7]: small-molecule binders of probe aInhba, primary screen, biochemical, small-molecule microarray, 635/667 nm fluorescence (AID 1148).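 Further: score merges 667nm spot fluorescence with signal-to-noise for antibody binding to printed compounds.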 Conditions: higher = more signal.
Experiment [8] has as its target Torsin-1A (Homo sapiens) (UniProt O14656). Description: torsin A binders from cell lysate, primary screen, small-molecule microarray, wild-type, 635/667 nm (AID 1149). The conditions noted are these: COS7 hTOR1A-WT lysate, 635 nm fluorescence, higher = more signal.
Experiment [9] shares this target. The experiment is described as follows: small-molecule binders of mutant TOR1A in lysate, primary screen, cell lysate, small-molecule microarray, COS7 lysate, 635/667 nm fluorescence (AID 1150).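 Further: score pools 667 nm emission and signal to noise measuring lysate protein binding.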 The conditions noted are these: COS7 hTOR1A mutant lysate, 635 nm fluorescence, higher = more signal.
Experiment [10] concerns Sonic hedgehog protein (Shh). The experiment is described as follows: small-molecule binders of Shh protein, primary screen, biochemical, small-molecule microarray, 635/667 nm fluorescence (AID 1151).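 Further: Shh protein binding to compounds spotted on small-molecule microarray slides; score combines spot fluorescence intensity with signal-to-noise across triplicate slides.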 Conditions: small-molecule microarray binding, 635 nm fluorescence; higher = more signal.
Experiment [11] in a line: E. coli DRC41 culture turbidity changes, primary screen, E. coli filamentation inducer project, strain DRC41, OD650, 48 h (AID 1152).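 Further: E. coli MC1000 strain DRC41 lacking acrAB efflux pump and sulA.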 Conditions: E. coli DRC41 (acrAB sulA), higher = more signal, called active from +8 up or from −8 down.
The nature of experiment [12]: small-molecule binders of probe aLefty1, primary screen, biochemical, small-molecule microarray, 635/667 nm fluorescence (AID 1153).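 Further: score merges spot fluorescence with signal-to-noise ratio from the scanned slide images.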 Conditions: higher = more signal.
The nature of experiment [13]: PSAC antagonists in infected red cells, primary screen, cell-based, P. falciparum Indochina, OD700, 1 h (AID 1154). Conditions: P. falciparum Indochina infected RBC osmotic lysis, higher = more signal, called active from +8 up or from −8 down.
Experiment [14] can be described thus: PSAC antagonists in infected red cells, primary screen, cell-based, P. falciparum Indochina, OD700, 2 h (AID 1155).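 Further: lysis reports solute entry through the parasite surface anion channel PSAC; channel blockers reduce lysis of infected cells.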 Conditions: P. falciparum Indochina infected erythrocytes, osmotic lysis OD700; higher = more signal, called active from +8 up or from −8 down.
Experiment [15] in a line: osmotic lysis modulators in infected erythrocytes, primary screen, PSAC antagonist project, cell-based, P. falciparum Indochina, OD700, 3 h (AID 1156). Conditions: higher = more signal, called active from +8 up or from −8 down.
A short description of experiment [16]: PSAC antagonists in infected red cells, primary screen, cell-based, P. falciparum Indochina, OD700, 18 h (AID 1157). The conditions noted are these: P. falciparum Indochina infected erythrocytes, osmotic lysis OD700, 18 h; higher = more signal, called active from +8 up or from −8 down.
Experiment [17] is described as follows: modulators of S6 phosphorylation in cells, primary screen, cell-based, A549, cytoblot, luminescence, serum-stimulated (AID 1158).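 Further: serum-stimulated A549 lung adenocarcinoma cells; signal is phosphorylated S6 detected by cytoblot immunostaining with HRP secondary.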 The conditions noted are these: A549 phospho-S6 cytoblot, 5 h, higher = more signal.
The target of experiment [18] is NADPH oxidase 2 (Homo sapiens) (UniProt P04839). The experiment is described as follows: NOX2-dependent H2O2 signal modulators, primary screen, NOX inhibitor project, cell-based, HEK293-NOX2, PMA-stimulated, Amplex Red fluorescence (AID 1159). Further: test concentration not given here. Conditions: 45 min, higher = more signal, called active from +8 up or from −8 down.
Sequence of NADPH oxidase 2 (Homo sapiens) (P04839 whole entry, looked up): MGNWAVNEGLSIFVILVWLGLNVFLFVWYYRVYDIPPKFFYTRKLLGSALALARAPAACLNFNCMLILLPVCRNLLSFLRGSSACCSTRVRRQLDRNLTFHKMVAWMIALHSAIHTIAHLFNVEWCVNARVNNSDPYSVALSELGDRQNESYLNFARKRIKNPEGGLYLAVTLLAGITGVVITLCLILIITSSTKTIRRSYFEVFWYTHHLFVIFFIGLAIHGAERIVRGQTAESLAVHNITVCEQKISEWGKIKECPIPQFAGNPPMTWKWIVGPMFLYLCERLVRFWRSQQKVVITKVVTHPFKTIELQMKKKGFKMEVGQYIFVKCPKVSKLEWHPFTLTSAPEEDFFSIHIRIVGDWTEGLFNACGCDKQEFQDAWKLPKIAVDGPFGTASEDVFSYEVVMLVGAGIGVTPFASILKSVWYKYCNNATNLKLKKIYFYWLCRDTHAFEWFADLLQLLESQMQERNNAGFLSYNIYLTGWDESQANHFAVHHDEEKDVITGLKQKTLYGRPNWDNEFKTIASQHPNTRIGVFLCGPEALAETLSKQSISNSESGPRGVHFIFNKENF
In experiment [19] the target is NADPH oxidase 4 (Homo sapiens) (UniProt Q9NPH5). The experiment is described as follows: NOX4-dependent H2O2 signal modulators, primary screen, NOX inhibitor project, cell-based, HEK293-NOX4, tetracycline-induced, Amplex Red fluorescence (AID 1160). The conditions noted are these: 45 min, higher = more signal, called active from +8 up or from −8 down.
Sequence of NADPH oxidase 4 (Homo sapiens) (Q9NPH5 whole entry, looked up): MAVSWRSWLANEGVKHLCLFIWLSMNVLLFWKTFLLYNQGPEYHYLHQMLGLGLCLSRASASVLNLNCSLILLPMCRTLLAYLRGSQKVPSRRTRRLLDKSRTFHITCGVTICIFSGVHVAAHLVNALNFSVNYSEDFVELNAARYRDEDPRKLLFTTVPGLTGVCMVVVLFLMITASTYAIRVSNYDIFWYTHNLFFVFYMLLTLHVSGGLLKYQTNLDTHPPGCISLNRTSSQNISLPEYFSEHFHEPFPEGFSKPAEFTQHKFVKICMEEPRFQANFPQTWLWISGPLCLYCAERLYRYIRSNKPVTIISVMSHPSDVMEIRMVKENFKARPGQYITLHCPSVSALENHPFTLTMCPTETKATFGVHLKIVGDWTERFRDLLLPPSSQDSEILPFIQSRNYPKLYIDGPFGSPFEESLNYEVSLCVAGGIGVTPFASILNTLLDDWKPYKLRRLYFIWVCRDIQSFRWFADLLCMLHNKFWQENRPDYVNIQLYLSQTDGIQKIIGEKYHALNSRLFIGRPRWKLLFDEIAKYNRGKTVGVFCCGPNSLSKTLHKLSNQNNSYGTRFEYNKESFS
Experiment [20] deals with NADPH oxidase 5 (Homo sapiens) (UniProt Q96PH1). The experiment is described as follows: NOX5-dependent H2O2 signal modulators, primary screen, NOX inhibitor project, cell-based, HEK293-NOX5, Amplex Red fluorescence (AID 1161). Conditions: HEK293-NOX5, ionomycin, 45 min, higher = more signal.
Sequence of NADPH oxidase 5 (Homo sapiens) (Q96PH1 whole entry, looked up): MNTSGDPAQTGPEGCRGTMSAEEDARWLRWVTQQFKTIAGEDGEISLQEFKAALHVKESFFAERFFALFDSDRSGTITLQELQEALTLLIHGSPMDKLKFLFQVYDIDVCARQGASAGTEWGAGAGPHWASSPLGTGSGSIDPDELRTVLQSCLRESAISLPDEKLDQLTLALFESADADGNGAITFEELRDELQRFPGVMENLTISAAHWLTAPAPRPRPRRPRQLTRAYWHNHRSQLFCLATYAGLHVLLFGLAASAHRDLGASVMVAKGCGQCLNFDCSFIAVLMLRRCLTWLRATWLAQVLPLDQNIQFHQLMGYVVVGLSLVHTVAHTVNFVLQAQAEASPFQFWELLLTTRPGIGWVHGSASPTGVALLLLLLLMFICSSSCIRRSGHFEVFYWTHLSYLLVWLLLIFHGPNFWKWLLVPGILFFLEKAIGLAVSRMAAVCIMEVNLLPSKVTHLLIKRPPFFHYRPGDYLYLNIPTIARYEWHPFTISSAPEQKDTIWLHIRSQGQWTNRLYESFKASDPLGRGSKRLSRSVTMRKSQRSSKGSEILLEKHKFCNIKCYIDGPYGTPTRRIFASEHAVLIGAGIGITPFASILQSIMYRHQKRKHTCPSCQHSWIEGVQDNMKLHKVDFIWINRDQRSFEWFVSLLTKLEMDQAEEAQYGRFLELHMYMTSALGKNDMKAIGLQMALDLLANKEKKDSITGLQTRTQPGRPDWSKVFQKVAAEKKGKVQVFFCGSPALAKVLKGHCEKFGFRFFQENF

Molecules are shown by their SMILES. Activity calls are given as the source filed them. Unless noted, how the calls were made is not given here.

Sequence of Torsin-1A (Homo sapiens) (O14656 whole entry, looked up): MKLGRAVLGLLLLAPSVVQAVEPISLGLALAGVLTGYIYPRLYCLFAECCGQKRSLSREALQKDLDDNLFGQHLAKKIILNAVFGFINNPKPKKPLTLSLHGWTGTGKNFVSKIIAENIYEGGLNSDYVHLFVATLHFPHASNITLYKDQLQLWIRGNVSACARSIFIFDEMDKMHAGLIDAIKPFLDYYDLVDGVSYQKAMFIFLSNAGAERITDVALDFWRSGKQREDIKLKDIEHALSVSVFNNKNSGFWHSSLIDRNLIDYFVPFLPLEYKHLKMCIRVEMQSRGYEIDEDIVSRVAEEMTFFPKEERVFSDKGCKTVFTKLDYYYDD

For the compound `COc1ccc([C@H]2C[C@H]3C(Br)=C[C@@]2(CO)C(=O)[C@]32CO2)cc1`, the composite z-score in experiment [1] is 0.0718; in [6], -0.264; in experiment [7], -0.0245; in the experiment with Torsin-1A (Homo sapiens) [8], -0.361; with Torsin-1A (Homo sapiens) [9] it was -0.83; in experiment [10] it was -0.134. Moreover, the composite z-score in [12] was -0.144. For the same compound, the z-score in experiment [2] is 0.187 (inactive); in [3] it was -0.23 (inactive); in experiment [4], 0.309 (inactive); in experiment [5] it was 1.6 (inactive); in experiment [11], -0.532 (inactive); in [13] it was -0.0473 (inactive). Also, the z-score in experiment [14] is 0.316 (inactive); in [15], -0.231 (inactive); in experiment [16], -0.039 (inactive); in experiment [17] it was -0.578; in experiment [18], 0.24 (inactive); in experiment [19], 0.624 (inactive). Moreover, the z-score in [20] is -0.268.
Turning to `CC(C)C(=C=CC[C@H](O)c1ccc(CO)o1)CCO`, the composite z-score is -0.0164 in experiment [1]; 0.0515 in experiment [6]; -0.0963 in [7]; 0.385 in the experiment with Torsin-1A (Homo sapiens) [8]; 0.291 in the experiment with Torsin-1A (Homo sapiens) [9]; 1.71 in [10]. In experiment [12], this compound yielded a composite z-score of 0.0494. For the same compound, the z-score was 0.243 (inactive) in experiment [2]; -0.0587 (inactive) in [3]; 1.87 (inactive) in [4]; 1.33 (inactive) in experiment [5]; -0.543 (inactive) in experiment [11]; 1.77 (inactive) in [13]. The z-score in experiment [14] was 0.408 (inactive); in experiment [15], 0.186 (inactive); in experiment [16], -0.012 (inactive); in experiment [17], -0.516; in experiment [18], 0.228 (inactive); in experiment [19], -0.345 (inactive). In experiment [20], the z-score is -0.21.
For the compound `CN(C)CCCCCCNC(=O)[C@@H]1C[C@@H]2C(=O)N3CCC[C@H]3C(=O)N2[C@@H]1c1ccc(O)cc1`, the composite z-score was 0.21 in experiment [1]; -0.331 in experiment [6]; 0.138 in experiment [7]; 1.4 with Torsin-1A (Homo sapiens) [8]; 1.46 in the experiment with Torsin-1A (Homo sapiens) [9]; 2.17 in experiment [10]. This compound registered a composite z-score in experiment [12] of 0.457. The z-score in [2] is -0.892 (inactive); in experiment [3], -0.999 (inactive); in [4] it was 0.561 (inactive); in experiment [5], -0.439 (inactive); in [11] it was 1.12 (inactive); in experiment [13] it was 0.974 (inactive). For the same compound, the z-score in [14] is -1.24 (inactive); in experiment [15] it was 1.09 (inactive); in experiment [16] it was -1.93 (inactive); in [17], 1.12; in [18] it was -0.245 (inactive); in [19] it was -0.176 (inactive). Also, in experiment [20], the z-score came out at 0.884.
With `CCN(CC)c1ccc(N2CC=CC34O[C@@H]5/C=C\CCC(C)OC(=O)C5[C@H]3C(=O)N(CCCCCO)[C@@H]4C2=O)cc1` (stereo not given in full), the composite z-score in experiment [1] was -0.408; in [6], -1.1; in experiment [7] it was -0.016; with Torsin-1A (Homo sapiens) [8], -1.47; in the experiment with Torsin-1A (Homo sapiens) [9], -1.59; in experiment [10], -0.0874. In experiment [12], this compound registered a composite z-score of -0.147. The z-score in experiment [2] was 0.16 (inactive); in experiment [3], 1.24 (inactive); in experiment [4] it was 1.16 (inactive); in experiment [5], -0.418 (inactive); in experiment [11], -0.0949 (inactive); in [13], -0.062 (inactive). For the same compound, the z-score is -0.928 (inactive) in experiment [14]; -0.356 (inactive) in experiment [15]; -0.427 (inactive) in [16]; 0.414 in [17]; -0.0453 (inactive) in experiment [18]; -0.419 (inactive) in [19]. The same compound showed a z-score in experiment [20] of 0.779.
